Data taken from the supplement of paper PMC7366291.
Where a name gives a salt, the structure may show the parent alone. ± gives the standard deviation or the standard deviation of the averaged measurements.

Columns and labels:
Conditions in all cases: 25 µM; exposure: 24-48 hpf
[1] = tested on: Danio rerio Tg(wt1b:EGFP) embryo, pronephros; assay: glomerular separation, fold change vs DMSO control; higher = glomeruli further apart (abnormal)
Procedure, shortened: (§1)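 Using a Fiji macro, distances and angles were calculated from 16 reference points set by hand on maximum projections of pronephroi imaged dorsally (470 nm, 10 z-slices) in agarose-filled 96-well plates. The dechorionated Tg(wt1b:EGFP) zebrafish embryos had received 25 μM compound in 0.5% DMSO in HEPES-buffered E3 with 0.003% PTU from 24 to 48 hpf at 28.5°C. Values more than 2 SD from a feature's mean were excluded. Each feature appears as a fold change over the mean of DMSO-treated embryos from the same day.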

[2] = tested on: Danio rerio Tg(wt1b:EGFP) embryo, pronephros; assay: glomerular width (mean of left and right), fold change vs DMSO control; higher = wider glomerulus
Procedure, shortened: as §1

[3] = tested on: Danio rerio Tg(wt1b:EGFP) embryo, pronephros; assay: fraction of imaged embryos annotated as normal kidney; higher = less nephrotoxic; extreme values may be limits of the assay
Procedure, shortened: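 Tricaine-anaesthetised Tg(wt1b:EGFP) zebrafish larvae were oriented dorsally in agarose-filled 96-well plates, and their pronephroi were recorded by widefield fluorescence at 470 nm in 10 z-slices. Before this, the dechorionated embryos had been exposed in 12-well plates to 25 μM compound in 0.5% DMSO and 5 mM HEPES-buffered E3 with 0.003% PTU, from 24 to 48 hpf at 28.5°C. Maximum projections were annotated manually for each embryo, and the read-out is the fraction per treatment classed as normal kidney.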

[4] = tested on: Danio rerio Tg(wt1b:EGFP) embryo, pronephros; assay: pronephric angle neck segment to proximal convoluted tubule (mean of left and right), fold change vs DMSO control; higher = larger pronephric angle
Procedure, shortened: as §1

| Compound | glomerular separation [1] | glomerular width [2] | fraction of imaged embryos annotated as normal kidney [3] | pronephric angle neck segment [4] |
| --- | --- | --- | --- | --- |
| C=C1c2c(Cl)ccc(O)c2C(=O)C2=C(O)[C@]3(O)C(=O)C(C(N)=O)=C(O)[C@@H](N(C)C)[C@@H]3[C@@H](O)[C@H]12.O=C(O)c1cc(S(=O)(=O)O)ccc1O [Meclocycline sulfosalicylate] | 1.02 ± 0.24 | 1.09 ± 0.091 | 0.917 | 0.9562 ± 0.0078 |
| CCCCc1cc2ccccc2c(OCCN(C)C)n1 [Dimethisoquin hydrochloride] | 0.777 ± 0.2 | 0.942 ± 0.065 | 0.917 | 0.9905 ± 0.004 |
| CC(=O)Oc1ccccc1C(=O)O [Acetylsalicylic acid] | 1.2 ± 0.37 | 0.951 ± 0.019 | 0.917 | 1.01 ± 0.018 |
| C#C[C@]1(O)CC[C@H]2[C@@H]3CCc4cc(OC)ccc4[C@H]3CC[C@@]21C [Ethynylestradiol 3-methyl ether] | 0.896 ± 0.42 | 1.038 ± 0.0014 | 0.833 | 1.03 ± 0.013 |
| O=C1C(O)=C([C@H]2CC[C@H](c3ccc(Cl)cc3)CC2)C(=O)c2ccccc21 [Atovaquone] | 1.05 ± 0.35 | 0.992 ± 0.027 | 0.917 | 0.959 ± 0.017 |
| CCC(C)(CN(C)C)OC(=O)c1ccccc1 (stereo unspecified) [Amyleine hydrochloride] | 1.1 ± 0.77 | 1.04 ± 0.028 | 0.833 | 0.9967 ± 0.0077 |
| Nc1ccn([C@H]2CC[C@@H](CO)O2)c(=O)n1 [Zalcitabine] | 1.08 ± 0.56 | 0.966 ± 0.061 | 0.917 | 0.996 ± 0.015 |
| CN(C)CCOC(C)(c1ccccc1)c1ccccn1 (stereo unspecified) [Doxylamine succinate] | 1.15 ± 0.53 | 0.9589 ± 0.009 | 0.818 | 1.01 ± 0.065 |
| CC1(C)O[C@@H]2C[C@H]3[C@@H]4C[C@H](F)C5=CC(=O)CC[C@]5(C)[C@H]4[C@@H](O)C[C@]3(C)[C@]2(C(=O)CO)O1 [Flurandrenolide] | 1.09 ± 0.49 | 1.08 ± 0.04 | 0.333 | 0.979 ± 0.1 |
| CC(C)NC[C@@H](O)COc1cccc2ccccc12 [(R)-Propranolol hydrochloride] | 1.07 ± 0.46 | 0.963 ± 0.013 | 0.833 | 0.98475 ± 0.00073 |
| CN[C@H]1CC[C@@H](c2ccc(Cl)c(Cl)c2)c2ccccc21 [Sertraline] | 0.914 ± 0.35 | 0.973 ± 0.035 | 0.917 | 0.969 ± 0.045 |
| Cn1c(NCCN(CCO)CCCc2ccc([N+](=O)[O-])cc2)cc(=O)n(C)c1=O [Nifekalant] | 0.925 ± 0.31 | 0.965 ± 0.033 | 0.833 | 0.9169 ± 0.0049 |
| CN(C)c1ccc(O)c2c1C[C@H]1C[C@H]3[C@H](N(C)C)C(O)=C(C(N)=O)C(=O)[C@@]3(O)C(O)=C1C2=O [Minocycline hydrochloride] | 1.02 ± 0.2 | 1.02 ± 0.024 | 0.8 | 0.92712 ± 6.2e-05 |
| COc1ccc(OC)c(C(O)CNC(=O)CN)c1 (stereo unspecified) [Midodrine hydrochloride] | 0.483 ± 0.2 | 1.2 ± 0.062 | 0.833 | 0.765 ± 0.013 |
